Screening results (PubChem BioAssay)
Shown are actives, neighbours in structure and some others; about 5.3% of the full set was active somewhere.
KDM4E inh: JMJD2E (human) inhibition | B2RXH2 | 230,000 compounds, 1.6% hits | Potency, µM (series often up to 57.1 µM), inactives show at the highest dose activity change, negative = inhibition, hits mostly inhibitors | JMJD2E catalytic domain, FDH-coupled NADH fluorescence (FDH is formaldehyde dehydrogenase);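 also: potency is read from the fitted curve at half-maximal effect; 0% = wells with enzyme and -100% = buffer wells without enzyme; nearly all actives have a fitted effect of over 50% in size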
Target sequence (B2RXH2 1-337 limits assumed): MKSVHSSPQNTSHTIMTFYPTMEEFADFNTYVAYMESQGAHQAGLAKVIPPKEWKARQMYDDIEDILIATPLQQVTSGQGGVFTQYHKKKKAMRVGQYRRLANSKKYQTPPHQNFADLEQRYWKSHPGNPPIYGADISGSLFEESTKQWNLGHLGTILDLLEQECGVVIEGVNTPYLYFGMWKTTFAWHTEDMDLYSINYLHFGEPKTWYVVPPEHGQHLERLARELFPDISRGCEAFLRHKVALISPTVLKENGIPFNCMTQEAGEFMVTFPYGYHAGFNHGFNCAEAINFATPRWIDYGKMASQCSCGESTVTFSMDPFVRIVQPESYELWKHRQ
Tau fluor cs: counter-screen for tau fibril formation inhibitors; 280,000 compounds, 0.93% hits; Potency, µM (titrated, usually from 57.7 µM), for the others: top-dose activity change, negative = decrease; tau K18 P301L Alexa594 fluorescence, heparin fibrillization; also: potency is read from the fitted curve at half-maximal effect; nearly all actives have a fitted effect of over 55% in size
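Human K18 P301L tau (15 uM unlabeled plus 0.24 uM Alexa 594-labeled, final) in 100 mM sodium acetate pH 7 was mixed with compound and 20 uM heparin and incubated 6 hr at 37 C.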
FBPA coupling cs: counter-screen for Giardia aldolase inhibitors: coupling enzyme system; coupling enzyme system counterscreen, AmpLite Red fluorescence; activity change, negative = inhibition, % at 58.2 µM, hits read low; 290,000 compounds, 0.67% hits; AID 2472; in the data active = activity change below about -30%
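Counterscreen lacking aldolase: glyceraldehyde-3-phosphate coupling-enzyme reagent preincubated 10 min at RT with compound (at 57.5 uM final), then substrate/coupling system with AmpLite Red added; fluorescence read at 525/598 nm after 20 min RT.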
Tau fibril FP: inhibitors of human tau fibril formation; P10636; K18 P301L tau heparin fibrillization, Alexa594 FP, 6 h; Potency, µM (doses to about 57.7 µM), for inactives: at the highest dose activity, negative = inhibition, usual class: inhibitors; 280,000 compounds, 0.39% hits; AID 1468; also: potency is read from the fitted curve at half-maximal effect; nearly all actives have a fitted effect of over 55% in size
Target sequence (P10636 561-689 P618L limits assumed): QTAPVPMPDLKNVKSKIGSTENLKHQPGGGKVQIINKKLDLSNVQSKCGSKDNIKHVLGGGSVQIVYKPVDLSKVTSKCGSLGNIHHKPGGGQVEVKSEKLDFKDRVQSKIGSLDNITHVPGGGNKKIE
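Compound effects on tau fibrillization are measured by Alexa 594 fluorescence polarization (ex 555, em 632 nm). K18 P301L tau is used at 15 uM with 0.24 uM labeled tracer, and 20 uM heparin induces aggregation over 6 hr at 37 C.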
Sfp PPTase inh: blocks B. subtilis Sfp PPTase activity; Q9F4F7; Biochemical Sfp PPTase activity, qHTS; 310,000 compounds, 3.5% hits; Potency, µM, inactives show largest response in the series, negative = inhibition, hits mostly inhibitors;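 also: the enzyme is Sfp with the accession as filed and its product quenches rhodamine fluorescence; potency is read from the fitted curve at half-maximal effect; 0% = enzyme reaction without inhibitor and -100% = no enzyme wells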
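Sfp 15 nM + cpd, 15 min RT; start w/ rhodamine-CoA 5 uM, BHQ-2-YbbR 12.5 uM (final); 50 mM Hepes pH 7.6, 10 mM MgCl2, 0.01% NP-40, 0.01% BSA; read 525/598 nm at 0 and 30 min.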
Tau fibril ThT: blocks human tau fibril formation measured by thioflavin T; Potency, µM (titrated, usually from 57.4 µM), without a hit: top-dose activity, negative = inhibition, actives largely listed as inhibitors; recombinant tau K18 P301L (four-repeat tau fragment), heparin-induced fibrillization, ThT fluorescence; P10636; AID 1460; 270,000 compounds, 2.1% hits; also: potency is read from the fitted curve at half-maximal effect; nearly all actives have a fitted effect of over 55% in size
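Aggregation was driven by heparin (20 uM final) acting on recombinant tau […] bearing P301L in 100 mM sodium acetate pH 7; fibrils were detected with Thioflavin T.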
The depositor's hits bear a star; ! = a repeat was not active; [ ] = another dose, or the depositor's remark. Unless noted, calls follow the shape of the dose curve; as a rule, active = well fitted curve in the direction sought with a large enough effect; inconclusive = small, poorly fitted or top-dose-only effect, or another doubt; inactive = no such curve, though single readings can be large; an effect the other way counts as inactive or inconclusive. Unless noted, % is scaled to controls: 0 for no effect and ±100 for the full control effect.

Screening CC1(C)CCN2CCC(C)(C)c3c(O)ccc1c32 returned FBPA coupling cs -30* and Sfp PPTase inh 20µM*.
CCN(c1ccccc1)S(=O)(=O)c1c(-c2ccc(C)cc2)csc1C(=O)OC was read as Tau fluor cs -22%, Tau fibril FP 1% and Tau fibril ThT -13%.
Cc1cc(NC(=O)N2CC=C(c3c[nH]c4ccccc34)CC2)ccc1Br was read as Tau fluor cs 13µM*[quencher], Tau fibril FP -10% and Tau fibril ThT 7.9µM*.
CC(C)N(Cc1ccccc1)C(=O)CN1C(=O)CSc2ccc(S(=O)(=O)N3CCCC3)cc21 was read as Tau fluor cs -1%, Tau fibril FP 9% and Tau fibril ThT -2%.
`COc1cccc(C2C3=C(N=c4s/c(=C\c5cccc(O)c5)c(=O)n42)c2ccccc2CC3)c1OC` (stereo not given) gave KDM4E inh -20%, Tau fluor cs inconclusive, FBPA coupling cs 2, Tau fibril FP 22µM*, Sfp PPTase inh 5% and Tau fibril ThT inconclusive.
`CCOc1ccc(-c2nc3c(c(SCC(=O)N4CCCCC4)n2)Cc2cccc(OC)c2O3)cc1` gave Tau fluor cs -9%, Tau fibril FP 8% and Tau fibril ThT -12%.
Screening CN(C)c1ccc(/C=N/NC(=O)c2ccccn2)cc1 returned KDM4E inh -15%, Tau fluor cs -18%, FBPA coupling cs 1, Tau fibril FP -11%, Sfp PPTase inh -19% and Tau fibril ThT inconclusive.
Cc1cc2cc(CNS(=O)(=O)N(C)C)ccc2[nH]1 was read as KDM4E inh inconclusive, Tau fluor cs -30%, FBPA coupling cs -36*, Tau fibril FP 1%, Sfp PPTase inh -13% and Tau fibril ThT inconclusive.
Screening CN(C)CCCN(C(=O)CCc1ccccc1)c1nc2c(F)cccc2s1 returned KDM4E inh 0%, Tau fluor cs 13%, FBPA coupling cs 0, Tau fibril FP 3%, Sfp PPTase inh -6% and Tau fibril ThT inconclusive.
Screening O=C1C=C(Nc2ccccc2C(=O)O)c2ccccc2C1=O returned KDM4E inh inconclusive, Tau fluor cs inconclusive, FBPA coupling cs -49*, Tau fibril FP inconclusive and Sfp PPTase inh -8%.
Screening O=C(Nc1nc(-c2cccnc2)cs1)c1cccc([N+](=O)[O-])c1 returned KDM4E inh -2%, Tau fluor cs -7%, FBPA coupling cs -1, Tau fibril FP 4%, Sfp PPTase inh -28% and Tau fibril ThT -7%.
`COc1ccc(C(=O)/C=C/C(=O)N(CC(=O)NC2CCCCC2)Cc2ccccc2OC)c(O)c1` gave KDM4E inh -21%, Tau fluor cs -2%, FBPA coupling cs 2, Tau fibril FP -1%, Sfp PPTase inh 3.2µM* and Tau fibril ThT inconclusive.
Screening COc1cc(C2NC(C(=O)O)CS2)ccc1OCc1ccccc1C#N (stereo not given) returned KDM4E inh -25%, Tau fluor cs 1%, FBPA coupling cs 3, Tau fibril FP -7%, Sfp PPTase inh 18µM* and Tau fibril ThT -2%.
For Cc1nc2sc(C(N)=O)c(N)c2c2c1CCCC2 the results were KDM4E inh inconclusive, Tau fluor cs -9%, FBPA coupling cs -2, Tau fibril FP 1%, Sfp PPTase inh 79µM* and Tau fibril ThT inconclusive.
CC(=O)c1cccc(Nc2nc(-c3ccccc3Cl)nc3ccccc23)c1 was read as Tau fluor cs inconclusive, Tau fibril FP inconclusive and Tau fibril ThT -6%.
For CCCn1c2ccccc2c2cnn(CC(=O)NCCc3ccc(C)cc3)c(=O)c21 the results were Tau fluor cs 1%, Tau fibril FP 1% and Tau fibril ThT 8%.
Screening CCOC(=O)CSc1nc2sc(C)c(C)c2c(=O)[nH]1 returned KDM4E inh -2%, Tau fluor cs 4%, FBPA coupling cs -8, Tau fibril FP 5%, Sfp PPTase inh -6% and Tau fibril ThT -3%.
CCOC(=O)c1cc2n(c1/N=C/N(C)C)-c1ccccc1C2=O was read as KDM4E inh inconclusive, Tau fluor cs inconclusive, FBPA coupling cs -35*, Tau fibril FP 25µM*, Sfp PPTase inh 7.9µM* and Tau fibril ThT 25µM*.
Screening COc1cc(Br)c(C2CC(=O)Nc3cc(OC)c(OC)c(OC)c32)cc1OC (stereo not given) returned Tau fluor cs -13%, Tau fibril FP -2% and Tau fibril ThT -6%.
CCOc1ccc(NC(=S)N=Nc2c(O)[nH]c3ccccc23)cc1 was read as KDM4E inh 21%, Tau fluor cs inconclusive, FBPA coupling cs 0, Tau fibril FP inconclusive, Sfp PPTase inh inconclusive and Tau fibril ThT inconclusive.
For Cc1cccc(C)c1NC1=C(Cl)C(=O)OC1OC(=O)c1ccccc1 (stereo not given) the results were KDM4E inh -9%, Tau fluor cs inconclusive, FBPA coupling cs 1, Tau fibril FP -10%, Sfp PPTase inh inconclusive and Tau fibril ThT -15%.
Screening c1coc(CNc2nc(-c3cccs3)cs2)c1 returned KDM4E inh -27%, Tau fluor cs -25%, FBPA coupling cs 3, Tau fibril FP 3%, Sfp PPTase inh -7% and Tau fibril ThT inconclusive.
`O=C(/C=C/c1ccccc1)c1ccccn1` gave KDM4E inh inconclusive, Tau fluor cs -3%, FBPA coupling cs -5, Tau fibril FP 10%, Sfp PPTase inh 28µM* and Tau fibril ThT inconclusive.
Cc1ccc(C)c(NC(=O)N2CC=C(c3c[nH]c4ccccc34)CC2)c1 was read as Tau fluor cs 25µM*[quencher], Tau fibril FP 7% and Tau fibril ThT inconclusive.
`COc1ccc(NC(=O)Cn2cc(S(=O)(=O)c3ccccc3)c(=O)c3cc(C)ccc32)cc1Cl` gave Tau fluor cs -24%, Tau fibril FP inconclusive and Tau fibril ThT 11%.
COc1ncnc2c1sc1nc(-c3ccccc3)c3c(c12)CCCC3 was read as KDM4E inh 4%, Tau fluor cs -4%, FBPA coupling cs 0, Tau fibril FP 3%, Sfp PPTase inh inconclusive and Tau fibril ThT 2%.
CCOc1ccc(C(=O)c2ccc(OC)c(O)c2O)cc1 was read as KDM4E inh 25µM*, Tau fluor cs inconclusive, FBPA coupling cs -24, Tau fibril FP inconclusive, Sfp PPTase inh -52% and Tau fibril ThT 16µM*.
O=C(O)c1ccccc1-c1ccc(/C=C2\SC(=O)N(c3ccccc3)C2=O)o1 was read as FBPA coupling cs 9 and Sfp PPTase inh -15%.
`O=C(/C(=C/O)N=Nc1ccccc1)c1cccs1` gave KDM4E inh -2%, Tau fluor cs -14%, FBPA coupling cs -2, Tau fibril FP 5%, Sfp PPTase inh -7% and Tau fibril ThT 28µM*.
For CC(=O)Oc1ccc(/C=C/C(=O)CC2OC(Oc3cc(OC(C)=O)c4c(c3)O[C@@H](c3ccc(OC(C)=O)cc3)CC4=O)C(OC(C)=O)C(OC(C)=O)C2OC(C)=O)cc1 (stereo not given in full) the results were KDM4E inh 2%, Tau fluor cs -2%, FBPA coupling cs -1, Tau fibril FP 1%, Sfp PPTase inh -10% and Tau fibril ThT -1%.
